Screening data as filed in PubChem BioAssay.
Coupling enz: qHTS Assay for Inhibitors of Fructose-1,6-bisphosphate Aldolase from Giardia Lamblia: Coupling assay counterscreen; actives 0.67% (n = 290,000); activity change, negative = inhibition, % at 58.2 µM, hits read low; coupling enzyme system counterscreen, AmpLite Red fluorescence; in the data active means activity change below about -30%
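Final compound at 57.5 uM, incubated 10 min at RT with coupling enzyme reagent (glyceraldehyde-3-phosphate), then 20 min with substrate and AmpLite Red detection. Fluorescence read at 525/598 nm; tests interference with the coupling assay, not aldolase inhibition.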
RORg inh: qHTS for inhibitors of ROR gamma transcriptional activity | Potency, µM (titrated, usually from 53.6 µM), for the others: at the top dose activity change, negative = inhibition, most hits filed as inhibitors | actives 5.4% (n = 310,000) | Nuclear receptor ROR-gamma (Mus musculus), P51450 | Drosophila S2 Gal4-RORgamma UAS-luciferase reporter, 20 h; further: potency means the concentration at half of the fitted maximal effect; nearly all actives have a fitted effect of over 60% in size
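Drosophila S2 cells stably expressing Gal4-DBD/mouse RORγ fusion under metallothionein promoter plus UAS-luciferase; compound 1 h, then 700 uM CuSO4 induction for 20 h at ambient temperature; inhibition read as reduced luminescence.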
ELG1 DNA repair: qHTS screen for small molecules that inhibit ELG1-dependent DNA repair in human embryonic kidney (HEK293T) cells expressing luciferase-tagged ELG1. HEK293T ELG1-luciferase reporter, luminescence, 16 h; DNA damage induced by 5-fluorouridine. Potency, µM (titrated, usually from 46.1 µM), without a hit: top-dose activity change, negative = inhibition, usual class: inhibitors. actives 2.3% (n = 330,000). AID 504467, 2011; further: potency means the concentration at half of the fitted maximal effect; nearly all actives have a fitted effect of over 55% in size
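In this reporter screen, reduction of luminescence relative to DMSO vehicle indicated activity. Compounds and 5-fluorouridine were added together to 2,000 cells per well, incubated for 16 hr at 37 °C, then developed with ONE-Glo.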
TSHR antag: Antagonists of the Thyroid Stimulating Hormone Receptor: HTS campaign | Thyrotropin receptor (Homo sapiens), P16473 | TSHR-expressing cells, TSH-stimulated cAMP HTRF, 2 h; hits give low values | activity change, negative = inhibition, % at 11.5 µM | actives 0.2% (n = 330,000);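 active means activity change below a set negative limit, meaning inhibition stronger than a set level, cut at about -70% in these data; inconclusive means activity change between two set negative limits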
Target sequence (P16473 whole entry, looked up): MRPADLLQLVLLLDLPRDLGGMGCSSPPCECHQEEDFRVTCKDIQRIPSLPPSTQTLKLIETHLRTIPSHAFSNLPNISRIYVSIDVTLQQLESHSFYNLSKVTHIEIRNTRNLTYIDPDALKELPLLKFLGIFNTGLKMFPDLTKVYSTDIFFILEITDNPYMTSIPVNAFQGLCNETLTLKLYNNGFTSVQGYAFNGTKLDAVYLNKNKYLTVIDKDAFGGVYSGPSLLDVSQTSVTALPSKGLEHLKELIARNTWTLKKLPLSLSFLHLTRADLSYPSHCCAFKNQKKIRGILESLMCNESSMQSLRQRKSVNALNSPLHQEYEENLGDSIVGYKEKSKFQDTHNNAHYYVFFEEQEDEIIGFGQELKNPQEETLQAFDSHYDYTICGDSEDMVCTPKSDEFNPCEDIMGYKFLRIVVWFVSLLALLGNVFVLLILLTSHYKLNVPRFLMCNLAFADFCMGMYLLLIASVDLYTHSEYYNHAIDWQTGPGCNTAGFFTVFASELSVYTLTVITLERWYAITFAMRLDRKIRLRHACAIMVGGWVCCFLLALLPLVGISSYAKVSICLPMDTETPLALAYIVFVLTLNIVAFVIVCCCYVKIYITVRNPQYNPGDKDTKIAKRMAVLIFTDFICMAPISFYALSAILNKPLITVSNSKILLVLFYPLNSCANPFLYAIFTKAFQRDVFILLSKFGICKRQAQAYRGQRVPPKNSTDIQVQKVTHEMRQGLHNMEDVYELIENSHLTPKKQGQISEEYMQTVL
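Inhibition of cAMP made by TSHR-expressing cells under TSH stimulation (4nM final, EC80; 2 h, 37 deg C) is quantified with a one-step lysis HTRF kit, anti-cAMP cryptate versus cAMP-d2.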
Gal4-VP16 FLuc: VP16 counterscreen qHTS for inhibitors of ROR gamma transcriptional activity; AID 2546, 2010; Potency, µM (series often up to 53.6 µM), for the others: top-dose activity, negative = inhibition, hits mostly inhibitors; Drosophila S2 Gal4-VP16 UAS-luciferase, luminescence, 20 h; actives 3.5% (n = 310,000);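 further: Gal4-VP16 expression switched on by copper sulfate through the metallothionein promoter; potency means the concentration at half of the fitted maximal effect; nearly all actives have a fitted effect of over 50% in size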
The depositor's hits bear a star; ? = inconclusive; · = no result given; ! = a repeat was not active; [ ] = dose if it differs, or a comment. Hits are enriched below; roughly 8% of the tested compounds scored in any of these assays. Unless noted, the call rests on the fitted dose curve; in most records, active means well fitted curve in the direction sought with a large enough effect; inconclusive means small, poorly fitted or top-dose-only effect, or another doubt; inactive means no such curve, though single readings can be large; an effect the other way counts as inactive or inconclusive. On the % scale 0 is the no-effect control and ±100 the full control effect.

SMILES	Coupling enz	RORg inh	ELG1 DNA repair	TSHR antag	Gal4-VP16 FLuc
COc1ccc2c(c1)CCc1cn[nH]c1-2	-4.1	-21.6%	-0.1%	3.6	9.5%
CN(C(=O)COC(=O)c1c2c(nc3ccccc13)/C(=C/c1cccc([N+](=O)[O-])c1)CCC2)C1CCS(=O)(=O)C1 (stereo not drawn)	-0.3	38.8%	5.8µM*	0.0	-9.6%
CC(C)NC(=S)N/N=C1\CCCc2ccccc21	0.4	1.58µM*	8.8%	-4.7	3.98µM*
COc1ccc2c(=O)c3c(=O)n(Cc4ccco4)c(-c4ccccc4)nc3oc2c1	3.4	-19.7%	?	-6.7	0.7%
COC(=O)C1=C(C(=O)OC)[C@@H]2N(C)c3ccccc3[C@@]23C[C@@H](C(=O)OC)N(S(=O)(=O)c2ccc([N+](=O)[O-])cc2)C3=N1	-6.1	·	·	·	·
Cc1ccc(NC(=O)c2cc3ccccc3o2)cc1Cl	-13.4	-7.9%	?	-0.2	-15.2%
CCOC(=O)N1CCN(C(=O)C2CCN(C(=O)c3ccc(C(C)(C)C)cc3)CC2)CC1	0.7	43.3%	-2.7%	-6.6	18.0%
O=C(c1ccccc1)[C@@H]1O[C@H]1c1ccc(-c2ccccc2)cc1	1.7	21.7%	·	·	-2.5%
CCCc1nc(Nc2nc3ccccc3o2)nc(C)c1C(=O)OCC	1.5	6.31µM*	?	-1.6	?
COc1ccc(S(=O)(=O)N2CCN(CCc3ccccc3)CC2)cc1	11.6	-16.1%	-30.0%	-2.5	3.1%
COc1cccc(NC(=O)C2(S(=O)(=O)c3ccc(Cl)cc3)CC2)c1	0.5	-3.3%	-6.1%	1.6	3.4%
N#Cc1nc(NCCCO)nc(Nc2ccccc2)n1	-1.0	·	·	·	-1.1%
COc1ccc(NC(=O)c2cncc(Br)c2)c(S(=O)(=O)N2CCOCC2)c1	-2.8	0.2%	11.2µM*	-4.2	-1.3%
COc1ccccc1NC(=O)CSc1nccn1Cc1ccc(F)cc1	·	10.1%	8.0%	3.4	-7.7%
COc1ccc(/C(N)=N/OC(=O)c2c(-c3ccccc3Cl)noc2C)cc1OC	·	-35.9%	-17.3%	17.0	10µM*
CCOc1ccc(C(=O)NC(=S)Nc2cccnc2)cc1	2.9	-16.3%	?	6.9	0.2%
CN(C)c1ccc(/C=N/N2C(=S)SC(C)(C)C2N(O)C(=O)Nc2ccc([N+](=O)[O-])cc2)cc1 (stereo not drawn)	0.3	7.94µM*	?	-4.3	-4.5%
CCCCCCCC/C=C\CCCCCCCC(=O)N[C@H](CO)Cc1ccc(O)cc1	-8.5	24.7%	·	·	?
Cc1ccc(C(=O)N(CC(=O)NC2CCCC2)c2ccccc2Cl)s1	-2.2	-10.7%	-5.4%	-7.4	-4.0%
CCOc1ccc(C(=O)Nc2cc(-c3nc4ccccc4[nH]3)ccc2C)cc1[N+](=O)[O-]	-1.2	29.6%	23.1µM*	20.5	-4.6%
CN(NS(C)(=O)=O)c1ncc(C(F)(F)F)cc1Cl	4.0	11.2µM*	15.3%	1.1	?
O=C(O)c1ccc(C(=O)O)c(C(=O)c2ccc(NC(=O)c3ccccc3)cc2)c1	8.5	-12.3%	9.5%	6.0	-19.8%
CC1=C(C(=O)N2CCCC(C(=O)c3cccc4ccccc34)C2)OCCO1 (stereo not drawn)	1.5	?	-20.1%	-7.1	12.6µM*
CCC(Sc1nc2ccccc2s1)C(=O)Nc1nnc(C)s1 (stereo not drawn)	4.7	?	3.2%	-4.0	1.2%
CCOC(=O)c1[nH]c2ccc(OC)cc2c1NC(=S)N1CCN(c2ccc(F)cc2)CC1	2.7	-13.3%	?	28.4	-8.7%
SMILES	Coupling enz	RORg inh	ELG1 DNA repair	TSHR antag	Gal4-VP16 FLuc
O=C(COc1ccccc1Cl)N1CCNC1=O	·	·	2.9%	16.4	·
CC(C)C[C@H](NC(=O)c1nc[nH]c1C(=O)N1CCN(C(=O)OC(C)(C)C)CC1)C(=O)OC(C)(C)C	-0.6	2.82µM*	-6.5%	-10.5	?
Cc1[nH]n(-c2ccccc2)c(=O)c1C=NCc1ccco1	-0.9	-35.2%	?	-1.9	5.7%
COc1ccc(CN2CCNC(=O)C2CC(=O)NCCc2nc(C)c3c(n2)CCC3)cc1C (stereo not drawn)	-6.4	-16.2%	3.3%	1.0	4.6%
COc1ccc(-c2csc(NC(=O)c3ccc(OCC(=O)N4CCOCC4)c(OC)c3)n2)cc1	-4.3	?	16.4µM*	0.1	-6.2%
N#Cc1c(N)nc(SCc2ccccn2)c(C#N)c1-c1cccs1	1.3	12.6µM*	14.6µM*	-13.8	-15.2%
Cc1nn(-c2ccccc2)c(C)c1NC(=O)COC(=O)c1ccc(O)cc1O	·	-11.9%	?	-9.1	-11.2%
COCCNC(=S)N/N=C(\C)c1ccc(OC)cc1	-1.7	0.631µM*	2.8%	6.0	1.26µM*
CCOc1ccccc1NC(=O)c1oc2ccccc2c1NC(=O)C1CCCO1 (stereo not drawn)	-5.3	-36.5%	7.3µM*	2.4	-14.0%
Cc1nc(NC(=O)CSc2cc(C)c3ccccc3n2)c(Cl)cc1Cl	-1.0	2.51µM*	-0.6%	32.1	?
Cc1ccc(CN2C(=O)N/C(=C/c3ccc(-c4ccc(C(=O)O)cc4)o3)C2=O)cc1	7.0	3.5%	-2.7%	-5.5	4.7%
CN(C)S(=O)(=O)c1ccc(Cl)c(C(=O)Nc2cccc([N+](=O)[O-])c2)c1	-2.3	-2.8%	8.2µM*	-2.1	5.2%
COc1ccc(S(=O)(=O)n2cnc3cc(C)c(C)cc32)cc1C	1.9	33.2%[0.365 µM]	?	-8.4	·
Cc1oc(-c2ccccc2Cl)nc1CN1CCCCC1CO (stereo not drawn)	1.1	-9.9%	2.2%	-0.9	9.3%
CCn1cc(C2=NCCO2)c2ccccc21	2.4	20µM*	2.1%	16.2	-17.4%
CC1=C/C(=N\N=C2\NC(=O)C(CC(=O)Nc3ccccc3)S2)CC(C)(C)C1 (stereo not drawn)	0.2	1.58µM*	-3.3%	-8.3	?
O=C(N/N=C/c1cn(-c2ccccc2)nc1-c1cccnc1)c1ccc(F)cc1	4.6	2.82µM*	?	-15.4	3.98µM*
Cc1cc(C)c(S(=O)(=O)ON2C(=O)c3ccccc3C2=O)cc1C	-3.2	14.1µM*	13.6%	25.2	15.8µM*
